Measured values taken from PubChem BioAssay (NCATS).
Several values for one entry are separate records, joined by “and”; a condition that tells them apart may be missing. Identical values can stand only once. Values without a mark were called inactive. Inconclusive results are not listed. Where a call stands in place of a potency, no number is given. Some structures have more than one record in an assay (separate samples or runs), and their calls can disagree. Activity calls are given as the source filed them. Unless noted, calls follow the shape of the dose curve; as a rule, active = well fitted curve in the direction sought with a large enough effect; inconclusive = small, poorly fitted or top-dose-only effect, or another doubt; inactive = no such curve, though single readings can be large; an effect the other way counts as inactive or inconclusive.

Experiments:
MKL-2 = assay: qHTS assay to identify novel small-molecules to repurpose for Merkel cell carcinoma treatment (AID 1296009); conditions: MCC and control cell lines, CellTiter-Glo viability, 72 h; series mostly up to 46 µM; also: nearly all actives have a fitted effect of over 60% in size; also: potency is read from the fitted curve at half-maximal effect
Method in brief: (§1)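 Viability readout: ATP luminescence (CellTiter-Glo) after 72 hr drug exposure at 37 degree celsius. Dose-response format was 8 points for NPC and 11 points for MIPE; data normalized to in-plate controls.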

UISO = assay: as above; conditions: MCC and control cell lines, CellTiter-Glo viability, 72 h; series mostly up to 46 µM
Method in brief: as §1

C33A = assay: Primary qHTS to identify gynecologic anti-cancer compounds using libraries of approved drugs and bioactive compounds (AID 1345084); conditions: Gynecologic cancer cell panel viability, ATPlite luminescence, 48 h; series mostly up to 57.5 µM; also: nearly all actives have a fitted effect of over 55% in size; also: potency is read from the fitted curve at half-maximal effect
Method in brief: (§2)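 Cytotoxicity screen measuring ATP content by luciferase luminescence. Each compound is applied at five concentrations for 48 h at 37 C with 5% CO2.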

HeLa = assay: as above; conditions: Gynecologic cancer cell panel viability, ATPlite luminescence, 48 h; series mostly up to 57.5 µM
Method in brief: as §2

JEG-3 = assay: as above; conditions: Gynecologic cancer cell panel viability, ATPlite luminescence, 48 h; series mostly up to 57.5 µM
Method in brief: as §2

SKOV3 = assay: as above; conditions: Gynecologic cancer cell panel viability, ATPlite luminescence, 48 h; series mostly up to 57.5 µM
Method in brief: as §2

[1] = Drug repurposing screens with cells derived from glioblastoma tumor samples (AID 1345199); conditions: GBM patient neurospheres viability, ATP luminescence, 48 h; also: nearly all actives have a fitted effect of over 40% in size; also: potency is read from the fitted curve at half-maximal effect
Method in brief: (§3)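 Primary testing used CD133+ neurospheres from four GBM patients, seven concentrations, 48 h exposure and ATP-based viability; confirmation added three slower-growing patient lines.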

CAOV3 = assay: Primary qHTS to identify gynecologic anti-cancer compounds using libraries of approved drugs and bioactive compounds (AID 1345084); conditions: Gynecologic cancer cell panel viability, ATPlite luminescence, 48 h; series mostly up to 57.5 µM; also: nearly all actives have a fitted effect of over 55% in size; also: potency is read from the fitted curve at half-maximal effect
Method in brief: as §2

CASKI = assay: as above; conditions: Gynecologic cancer cell panel viability, ATPlite luminescence, 48 h; series mostly up to 57.5 µM
Method in brief: as §2

OV90 = assay: as above; conditions: Gynecologic cancer cell panel viability, ATPlite luminescence, 48 h; series mostly up to 57.5 µM
Method in brief: as §2

Tov112D = assay: as above; conditions: Gynecologic cancer cell panel viability, ATPlite luminescence, 48 h; series mostly up to 57.5 µM
Method in brief: as §2

Es-2 = assay: as above; conditions: Gynecologic cancer cell panel viability, ATPlite luminescence, 48 h; series mostly up to 57.5 µM
Method in brief: as §2

Hek293T = assay: as above; conditions: Gynecologic cancer cell panel viability, ATPlite luminescence, 48 h, control line for the selectivity index; series mostly up to 57.5 µM
Method in brief: as §2

PA-1 = assay: as above; conditions: Gynecologic cancer cell panel viability, ATPlite luminescence, 48 h; series mostly up to 57.5 µM
Method in brief: as §2

Tov-21-G = assay: as above; conditions: Gynecologic cancer cell panel viability, ATPlite luminescence, 48 h; series mostly up to 57.5 µM
Method in brief: as §2

WaGa = assay: qHTS assay to identify novel small-molecules to repurpose for Merkel cell carcinoma treatment (AID 1296009); conditions: MCC and control cell lines, CellTiter-Glo viability, 72 h; series mostly up to 46 µM; also: nearly all actives have a fitted effect of over 60% in size; also: potency is read from the fitted curve at half-maximal effect
Method in brief: as §1

astro = assay: Drug repurposing screens with cells derived from glioblastoma tumor samples (AID 1345199); conditions: viability, ATP luminescence, 48 h; series mostly up to 45.9 µM; also: nearly all actives have a fitted effect of over 40% in size; also: potency is read from the fitted curve at half-maximal effect
Method in brief: as §3

[2] = biological target: Nuclear receptor subfamily 1 group I member 2 (Rattus norvegicus) (UniProt Q9R1A7); assay: qHTS assay for small molecule activators of the rat pregnane X receptor (rPXR) signaling pathway (AID 651751; call rule not given here); conditions: rPXR reporter cells, luciferase (One-Glo), 24 h
[3] = at 20 µM (top of the series), tumour line C
[4] = at 45.9 µM (top of the series), tumour line B
[5] = at 45.9 µM (top of the series), tumour line D
[6] = at 46.1 µM (top of the series), tumour line C

Chain of Nuclear receptor subfamily 1 group I member 2 (Rattus norvegicus) (Q9R1A7 whole entry, looked up): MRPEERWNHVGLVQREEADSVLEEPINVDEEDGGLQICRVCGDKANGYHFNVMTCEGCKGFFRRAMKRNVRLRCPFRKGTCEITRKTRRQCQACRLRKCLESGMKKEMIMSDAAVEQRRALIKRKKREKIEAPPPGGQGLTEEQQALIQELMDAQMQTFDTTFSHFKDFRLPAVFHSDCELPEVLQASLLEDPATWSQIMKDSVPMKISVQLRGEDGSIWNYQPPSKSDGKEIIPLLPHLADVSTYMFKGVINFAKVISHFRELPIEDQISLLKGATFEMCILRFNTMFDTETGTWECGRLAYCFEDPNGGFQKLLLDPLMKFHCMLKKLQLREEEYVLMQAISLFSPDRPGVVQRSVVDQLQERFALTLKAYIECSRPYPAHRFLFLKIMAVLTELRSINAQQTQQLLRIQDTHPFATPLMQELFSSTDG

Compound: CNCCCC1c2ccccc2C=Cc2ccccc21
- Potency (MKL-2): 21.1 µM (active)
- Potency (UISO): inactive
- Potency (C33A): inactive
- Potency (HeLa): inactive
- Potency (JEG-3): inactive
- Potency (SKOV3): inactive
- activity, negative = cell killing [1, 3]: 3.37%
- Potency ([1]; tumour line A): 6.31 µM (active)

Compound: OCCN1CCN(CCCN2c3ccccc3Sc3ccc(Cl)cc32)CC1
- Potency (UISO): 26.6 µM (active)
- Potency (C33A): 20 µM (active)
- Potency (CAOV3): 25.1 µM (active)
- Potency (CASKI): 25.1 µM (active)
- Potency (HeLa): inactive
- Potency (OV90): 15.8 µM (active)
- Potency (SKOV3): 28.2 µM (active)
- Potency (Tov112D): 25.1 µM (active)
- activity, negative = cell killing [1, 3]: -18%
- Potency ([1]; tumour line A): 3.16 µM (active)
- Potency ([1]; tumour line B): 8.91 µM (active)
- Potency ([1]; tumour line D): 10 µM (active)

Compound: CC1=C(/C=C/C(C)=C/C=C/C(C)=C/C(=O)O)C(C)(C)CCC1
- Potency (UISO): inactive
- Potency (C33A): inactive
- Potency (CAOV3): inactive
- Potency (CASKI): inactive
- Potency (Es-2): inactive
- Potency (HeLa): inactive
- Potency (Hek293T): inactive
- Potency (JEG-3): inactive
- Potency (OV90): inactive
- Potency (PA-1): inactive
- Potency (SKOV3): inactive
- Potency (Tov-21-G): inactive
- Potency (Tov112D): inactive
- activity, negative = cell killing [1, 4]: -21.7%
- activity, negative = cell killing [1, 5]: -18.7%
- activity, negative = cell killing [1, 6]: -15.9%

Compound: CC(CN(C)C)CN1c2ccccc2CCc2ccccc21 (centres undefined)
- Potency (UISO): inactive
- Potency (WaGa): inactive
- Potency (C33A): inactive
- Potency (CAOV3): inactive
- Potency (Es-2): inactive
- Potency (HeLa): inactive
- Potency (Hek293T): inactive
- Potency (JEG-3): inactive
- Potency (PA-1): inactive
- Potency (SKOV3): inactive
- Potency (Tov-21-G): inactive
- Potency (Tov112D): inactive
- activity, negative = cell killing [1, 3]: -0.604%
- activity, negative = cell killing ([1]; at 21.2 µM (top of the series), tumour line B): -19%
- Potency ([1]; tumour line A): 6.31 µM (active)
- Potency (astro): inactive

Compound: CN(C)CCC=C1c2ccccc2CCc2ccccc21
- Potency (UISO): inactive
- Potency (C33A): inactive
- Potency (CASKI): inactive
- Potency (Es-2): inactive
- Potency (HeLa): inactive
- Potency (JEG-3): inactive
- Potency (PA-1): inactive
- Potency (SKOV3): inactive
- Potency (Tov-21-G): inactive
- Potency (Tov112D): inactive
- max response [2]: 4.03% and -3.34%

Compound: CC/C=C(\C(=O)N[C@@H]1C(=O)N2C(C(=O)OCOC(=O)C(C)(C)C)=C(COC(N)=O)CS[C@H]12)c1csc(N)n1
- Potency (MKL-2): inactive
- Potency (UISO): inactive
- Potency (C33A): inactive
- Potency (CASKI): inactive
- Potency (Es-2): inactive
- Potency (HeLa): inactive
- Potency (Hek293T): inactive
- Potency (JEG-3): inactive
- Potency (OV90): inactive
- Potency (PA-1): inactive
- Potency (SKOV3): inactive
- Potency (Tov-21-G): inactive
- Potency (Tov112D): inactive
- activity, negative = cell killing [1, 4]: -9.61% and -1.73%
- activity, negative = cell killing [1, 5]: -14.3% and 0.361%
- activity, negative = cell killing [1, 6]: -12.1% and -5.64%
- Potency ([1]; tumour line A): 17.8 µM (active)
- Potency (astro): inactive

Compound: NC(=O)c1ncn([C@@H]2O[C@H](CO)[C@@H](O)[C@H]2O)n1
- Potency (CAOV3): inactive
- Potency (CASKI): inactive
- Potency (Es-2): inactive
- Potency (HeLa): inactive
- Potency (Hek293T): inactive
- Potency (JEG-3): inactive
- Potency (Tov112D): inactive
- activity, negative = cell killing [1, 4]: -11%
- activity, negative = cell killing [1, 5]: -8.98%
- activity, negative = cell killing ([1]; at 46 µM (top of the series), tumour line A): -27.6%
- activity, negative = cell killing [1, 6]: -10.2%
- Potency (astro): inactive
- max response [2]: -13.6%
